The entries come from a sample that favours hits as a whole.
CHX counter: Cycloheximide Counterscreen for Small Molecule Inhibitors of Shiga Toxin. cell reporter, cycloheximide protein synthesis inhibition counterscreen. max response, %. 300,000 tested, 12% active. AID 2314, 2010; in the data active = max response mostly above about 13%, no sharp cut-off; inactive = mostly below about 14%; note: read at 38.3 µM for the half of the compounds with a filed dose; 0% is about no effect
Shiga inhibitor: A qHTS for Small Molecule Inhibitors of Shiga Toxin; Vero cells, Shiga toxin protein synthesis inhibition reporter; 290,000 tested, 9.2% active; inhibition, % at 38.7 µM; AID 2315, 2010; in the data active = inhibition mostly above about 28%, no sharp cut-off; inactive = mostly below about 43%; note: 0% is about no effect
NS1 inh: qHTS Assay for Inhibitors of Influenza NS1 Protein Function; 270,000 tested, 0.4% active; AID 2326, 2010; Potency, µM (titrated, usually from 46.1 µM), for the others: at the highest dose activity, positive = more growth; calls by dose curve; note: potency is the fitted concentration of half-maximal effect; actives are rising curves; nearly all actives have a fitted effect of over 50% in size
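Growth recovery, yeast-based: influenza A NS1 expressed in S. cerevisiae causes slow growth, and suppressors are detected by OD600. The parent strain without NS1 is used as positive control.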
AmpC no deterg: qHTS Inhibitors of AmpC Beta-Lactamase (assay without detergent) | AID 485341, 2010 | 330,000 tested, 0.52% active | AmpC nitrocefin hydrolysis, absorbance 480 nm, 0.0001% Triton | P00811 | Potency, µM (top dose mostly 57.1 µM), for inactives: top-dose activity change, negative = inhibition, most hits filed as inhibitors;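 note: potency is the fitted concentration of half-maximal effect; plate controls were no compound for no effect and no enzyme for full effect; nearly all actives have a fitted effect of over 20% in size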
Target sequence (P00811 whole entry, looked up): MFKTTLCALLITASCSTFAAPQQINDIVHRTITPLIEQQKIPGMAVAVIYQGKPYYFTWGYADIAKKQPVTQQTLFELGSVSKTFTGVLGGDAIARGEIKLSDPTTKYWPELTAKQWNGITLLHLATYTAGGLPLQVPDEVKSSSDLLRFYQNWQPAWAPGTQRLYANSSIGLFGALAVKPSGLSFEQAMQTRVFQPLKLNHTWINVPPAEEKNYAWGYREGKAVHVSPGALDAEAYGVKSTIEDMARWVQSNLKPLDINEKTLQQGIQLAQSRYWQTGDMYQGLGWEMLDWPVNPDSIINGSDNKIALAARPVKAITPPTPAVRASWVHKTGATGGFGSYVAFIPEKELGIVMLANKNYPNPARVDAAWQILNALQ
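20 mM phosphate pH 7.0 + 0.01% (detergent screen) or 0.0001% Triton X-100; 5.3 nM AmpC reagent; cpd preinc 15 min RT; nitrocefin (800 uM stock) to start; A480 q20 s × 4 min; Activity was normalised to no-enzyme and no-compound control wells.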
AmpC inh detg: qHTS Inhibitors of AmpC Beta-Lactamase (assay with detergent); P00811; AmpC hydrolysis of nitrocefin, absorbance 480 nm, 0.01% Triton; Potency, µM (series often up to 114 µM), for inactives: at the highest dose activity change, negative = inhibition, hits mostly inhibitors; 370,000 tested, 0.041% active; AID 485294, 2010;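 note: potency is the fitted concentration of half-maximal effect; 0% = no-compound wells and -100% = no-enzyme wells; nearly all actives have a fitted effect of over 25% in size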
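AmpC (5.3 nM in the dispensed reagent) in 20 mM phosphate pH 7.0 with 0.01% (detergent screen) or 0.0001% Triton X-100 was preincubated with compounds for 15 min at room temperature. Nitrocefin was then added from an 800 uM solution, and hydrolysis was followed at 480 nm.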
* = called active by the depositor; i = inactive; ? = inconclusive; . = no result shown; + = active, no number; ! = not confirmed by another sample; [ ] = another dose, or the depositor's remark. Unless noted, calls come from the whole dose curve; as a rule, active = well fitted curve in the direction sought with a large enough effect; inconclusive = small, poorly fitted or top-dose-only effect, or another doubt; inactive = no such curve, though single readings can be large; an effect the other way counts as inactive or inconclusive.

SMILES	CHX counter	Shiga inhibitor	NS1 inh	AmpC no deterg	AmpC inh detg
Cc1ccc(S(=O)(=O)N2CCCc3ccccc32)cc1C	17*	23*	-21%	-25%	?
c1ccc2[nH]c(SCc3cn4ccccc4n3)nc2c1	20*	54*	.	-22%	-9%
COc1cc(CNc2ccc(C)c(C)c2)cc(OC)c1OC	35	115	?	7%	-6%
CN(C)C(=O)Nc1ccccc1	41*!	88*!	5%	-10%	-7%
O=C(Nc1ccc(N2CCCC2)cc1)C(Cl)c1ccccc1 (configuration not stated)	32*	70*	12%	-4%	-7%
O=C(N/N=C/c1ccc(O)cc1)c1cncc(Br)c1	11	21	2%	-21%	-2%
O=C(Nc1ccccn1)c1ccc(Cl)s1	62*	100*	1%	-11%	3%
O=c1c2ccccc2[nH]c(=S)n1Cc1ccc2c(c1)OCO2	-4	-3	.	-25%	1%
COc1ccccc1NC(=O)COc1ccc(Br)cc1CO	21	15	-3%	-15%	-5%
CCN(CCn1cccn1)C(=O)CCc1nnc(-c2ccccc2)o1	37*	57*	4%	9%	0%
O=C(CSc1nc(-c2cccc(F)c2)[nH]c1-c1ccccc1)Nc1ccc2c(c1)OCCO2	.	.	.	.	7%
CC(NC(=O)c1ccc(N2Cc3ccccc3Oc3ncccc32)s1)c1ccccc1 (configuration not stated)	.	.	.	.	-1%
COc1ccc(-n2nnnc2SCC(=O)NC(=O)Nc2ccc3c(c2)OCCO3)cc1	21*	92*	-4%	-22%	-2%
COCc1c(C(=O)OCC(=O)NCCc2ccc(S(N)(=O)=O)cc2)oc2ccccc12	.	.	.	-23%	5%
Cc1cc(C)c2c(N=NN3CCOCC3)[nH]nc2n1	2	-1	-29%	-6%	-12%
CCc1ccccc1NC(=O)Nc1cccc(F)c1	15	23	-3%	-16%	0%
O=[N+]([O-])c1cc(-c2nc(-c3ccccc3)no2)ccc1N1CCCC1	.	.	.	.	-1%
CC1CCc2c(C(=O)Nc3ccccn3)csc2C1 (configuration not stated)	47*	70*	-89%	-34%	1%
CCOc1ccc(/C=N/NC(=O)c2ccccc2NC(=O)c2ccc(OC)cc2)cc1	60*	45*	-4%	-5%	-1%
c1ccc(Cn2cc(CSc3ccccc3)nn2)cc1	38*	67*	-42%	-38%	3%
Cc1ccc(CNC(=O)CSc2nc3ccsc3c(=O)n2NC(=O)c2ccccc2)cc1	3	32	-10%	-44%	?
CC(=O)N/N=C(/C)c1ccc(NC(=O)c2csc(C)c2C)cc1	40*	147*	-13%	-22%	1%
Cc1cc(NC(=O)CSc2nc3c([nH]c4ccccc43)c(=O)n2-c2ccccc2F)no1	-1	-4	-33%	-24%	-5%
Cc1c(C(=O)NCc2cccc(Br)c2)oc2ccc3c(c12)C(=O)CC(C)(C)O3	.	.	.	.	27%
Cc1ccc(N2CCN(S(=O)(=O)c3cccc4ccccc34)CC2)cc1Cl	.	.	.	.	3%
SMILES	CHX counter	Shiga inhibitor	NS1 inh	AmpC no deterg	AmpC inh detg
NC(=O)c1cccnc1Nc1cccc([N+](=O)[O-])c1	48*	84*	-4%	-20%	6%
COC(=O)c1c(NC(=O)c2nc(SCc3ccc(C)cc3)ncc2Cl)sc2c1CCCC2	.	.	.	.	-5%
Oc1ccc(Cl)cc1C1C=C(c2ccc3c(c2)OCO3)NC(c2cc(Br)ccc2F)N1 (configuration not stated)	31*	83*	.	.	.
Cc1nn(CC(=O)Nc2ccc(N3CCOCC3)cc2)c(C)c1Cl	8.8*	35	5%	8%	-2%
CC(=O)c1c(C)[nH]c(C(=O)NCCc2ccccc2)c1C	36*	104*	-6%	-19%	-6%
COc1ccc(NC(=O)c2cc(-c3ccccc3Cl)no2)cc1	32*	69*	-14%	-20%	-9%
CSc1cccc(NS(=O)(=O)c2ccc3[nH]cc(C(=O)N4CCCCCC4)c(=O)c3c2)c1	.	.	.	.	2%
Cc1cc(NC(=O)c2c(-c3c(Cl)cccc3Cl)noc2C)n(C)n1	-2	-2	4%	-3%	3%
Cc1nnc2c3cnn(-c4ccc(Cl)cc4)c3ncn12	27*	77*	-4%	-5%	?
CCCn1c(N)c(N(CCOC)C(=O)c2ccc(-c3ccc(Cl)cc3)o2)c(=O)[nH]c1=O	.	.	.	18%	?
O=C(Nc1ccc(Cl)c(Cl)c1)Nc1nccs1	34*	69*	-6%	-46%	?
COc1ccccc1NC(=O)Cn1nnc(-c2ccccc2NS(=O)(=O)c2ccccc2)n1	8	-6	-3%	-30%	?
C=C1CC2C(=O)N(Cc3ccccc3)C(C(=O)O)C1N2C(=O)OC(C)(C)C (configuration not stated)	-1	10	.	.	.
NC(=O)c1ccc2nc(-c3ccc(Oc4ccc(Cl)cc4)cc3)[nH]c2c1	16	45*	.	.	.
Cn1c(=O)c2c(nc(Oc3ccccc3)n2Cc2c(Cl)cccc2Cl)n(C)c1=O	.	.	.	.	-5%
CC(C)COc1ccc(C(=O)Nc2ccc(SC(F)F)cc2)cc1	24*	39	8%	-34%	?
c1ccc(Nc2nc3ccccc3n3nnnc23)cc1	45*	56*	0%	-32%	2%
O=[N+]([O-])c1ccc(COc2cccc(CNc3ccc(Br)cc3)c2)cc1	0	-3	-10%	-33%	3%
COc1cccc(-c2noc(C3CC(=O)N(c4ccc(F)cc4)C3)n2)c1OC (configuration not stated)	.	.	.	.	18%
Cc1ccc(NC(=O)c2ccc(CSc3nnnn3C)cc2)cc1	37*	141*	2%	-13%	-1%
CN(C(=O)c1ccccc1C(=O)O)C1CC(C)(C)NC(C)(C)C1	.	.	8%	.	.
Cc1ccc(/C=N\NC(=O)c2ccc(Cn3cc(Br)c([N+](=O)[O-])n3)o2)o1	-3	-9	6%	-25%	1%
Cc1ccc(NC(=O)C(=O)NCC2OCCc3ccccc32)cc1 (configuration not stated)	7	11	0%	-17%	-5%
O=C(Nc1ccc(Cl)cc1)NC1CCCC1Cc1ccco1 (configuration not stated)	41*	47*	-84%	-35%	-2%
COc1cc(S(=O)(=O)NC2CCCCC2)c(C)cc1C	1	10	-32%	-10%[2.29 µM]	-9%
COc1ccc(Cl)cc1C(=O)NCc1ccc2c(c1)OCO2	11	24	-17%	-36%	0%
O=C(c1ccco1)N1CCN(S(=O)(=O)c2ccc(Br)cc2)CC1	-3	-8	-4%	7%	-1%
O=C(CCNS(=O)(=O)c1c(Cl)cccc1Cl)OCC(=O)c1ccccc1F	11	+	0%	-8%	?
CC1(C)CC(=O)c2sc(NS(=O)(=O)c3ccc([N+](=O)[O-])cc3)nc2C1	46*	-7	1%	-16%	-18%
Clc1ccccc1CSc1nc2ccncc2[nH]1	21*	66	-4%	-18%	-7%

High-throughput results from PubChem.
